From publication PMC5540273 (PLoS ONE, 2017)

Key:
Settings in all cases: concentration: 1 μM, replicates: in singlicate; n = 1
[1] = test system: PIP5K1A
[2] = test system: PIP5K1C
[3] = test system: PIP5K2B
[4] = test system: T1, PIP5K2C
T1 construct: gene PIP4K2C

[5] = test system: T2, PKAC-alpha
T2 construct: gene PRKACA

[6] = test system: T3, PKAC-beta
T3 construct: gene PRKACB

[7] = test system: PKMYT1
[8] = test system: PKN1
[9] = test system: PKN2
[10] = test system: PLK1
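Also: KINOMEscan kinase panel screen.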

SMILES | %Inh [1] | %Inh [2] | %Inh [3] | %Inh [4] | %Inh [5] | %Inh [6] | %Inh [7] | %Inh [8] | %Inh [9] | %Inh [10]
CC(C)(C)c1ccc2nccc(Nc3cccc(O)c3)c2c1 [GW856795] | 29% | 40% | 8% | 7% | 90.5% | 0% | 0% | 0% | 0% | 0%
Cc1ccc(F)c(C(=O)Nc2cccc(-c3nn4ccccc4c3-c3ccnc(Nc4cccc(F)c4)n3)c2)c1F [GSK361061] | 0% | 6% | 15% | 0% | 13% | 29% | 17% | 0% | 17% | 19%
Nc1ncc(-c2cccnc2)c2scc(-c3ccc4c(c3)CCN4C(=O)Cc3ccccc3)c12 [GSK683281] | 0% | 17% | 19% | 0% | 31% | 13% | 13% | 30% | 18% | 5%
NCCCC(NC(=O)c1cc(Br)c(-c2ccnc3[nH]ccc23)s1)c1ccccc1.O=C(O)C(F)(F)F.O=C(O)C(F)(F)F (stereo not shown) [GSK1287544] | 72% | 42% | 60% | 28% | 99.4% | 99.2% | 0% | 18% | 58% | 0%
CC(=O)N1CCN(c2ccc(Nc3nccc(-c4sc(C(C)C)nc4-c4cccc(NS(=O)(=O)c5cccc(Cl)c5)c4)n3)cn2)CC1 [GSK1660437] | 0% | 15% | 15% | 66% | 0% | 6% | 0% | 57% | 12% | 0%
FC(F)(F)c1ccc(/C=C/c2cncnc2Nc2ccc3[nH]c(Cc4ccccc4)nc3c2)cc1 [GW709199] | 32% | 30% | 0% | 38% | 0% | 29% | 25% | 0% | 12% | 0%
C[C@@H]1CC[C@@H](C(=O)Nc2ccccc2)CN1c1cc(-c2ccc3c(N)n[nH]c3c2)nc(N)n1 [GSK2286062] | 0% | 18% | 3% | 4% | 0% | 0% | 16% | 0% | 0% | 0%
Nc1ncc(-c2ccc3nccc(-c4ccncc4)c3c2)cc1S(=O)(=O)N1CCOCC1 [GSK1627798] | 0% | 0% | 5% | 30% | 0% | 0% | 11% | 12% | 0% | 0%
CN1CCN(CCCNc2nccc(-c3c(-c4ccc(F)cc4)nn4cc(C(F)(F)F)ccc34)n2)CC1 [GW621581] | 0% | 11% | 0% | 0% | 0% | 9% | 0% | 12% | 0% | 0%
CCS(=O)(=O)c1ccc(OC)c(Nc2nccc(-c3c(-c4cccc(NC(=O)c5c(F)cccc5F)c4)nn4ncccc34)n2)c1 [GSK326180] | 0% | 8% | 0% | 40% | 0% | 0% | 0% | 0% | 0% | 0%
COc1cccc(NC(=O)NC2CCN(c3ccnc(Nc4cc(OC)c(OC)c(OC)c4)n3)C2)c1 (stereo not shown) [GSK1379763] | 0% | 57% | 0% | 91.1% | 0% | 0% | 64% | 0% | 0% | 15%
Cl.c1ccc(-c2ccc3c(Nc4ccc5[nH]ncc5c4)ccnc3c2)nc1 [GW440137] | 18% | 30% | 0% | 55% | 0% | 0% | 0% | 15% | 0% | 0%
COc1ccc(CNC(=O)NC2CCN(c3ccnc(Nc4ccc(F)cc4)n3)CC2)cc1 [GSK1379788] | 5% | 57% | 4% | 9% | 0% | 0% | 0% | 0% | 0% | 0%
Cc1ccc(C)c(NC(=O)NC2CCN(c3ccnc(Nc4ccc(F)cc4)n3)C2)c1 (stereo not shown) [GSK1379720] | 0% | 65% | 38% | 47% | 0% | 0% | 5% | 0% | 0% | 0%
Cl.NC(=O)c1cccc(Nc2nccc(Nc3ccc(Oc4c(Cl)cccc4Cl)c(Cl)c3)n2)c1 [GW659009] | 0% | 19% | 97.4% | 64% | 0% | 0% | 0% | 59% | 0% | 0%
c1ccc(-c2cnc3nccnn23)cc1 [AH20685] | 0% | 24% | 13% | 0% | 0% | 0% | 0% | 7% | 0% | 0%
